Data on 16 compounds can be found in PubChem BioAssay.

For one test, the target named is Albumin (Bos taurus) (UniProt P02769). Briefly: compounds binding labelled BSA control protein – biochemical, small-molecule microarray, Alexa647 label, 635/667 nm fluorescence, artefact control for SMM control protein annotation, profiling panel (AID 1118).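 Note: score merges 667 nm emission intensity and signal-to-noise per printed compound spot.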 The following applies: BSA-A647 binding, fluorescence 635 nm, higher = more signal.
A short description of test [1]: probe aXIP binding to arrayed compounds – biochemical, NeuroSMM set, 635/667 nm fluorescence, primary screen (AID 1119).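 Note: probe is the protein aXip251-270 applied at 1 µg/mL to compound-printed slides; binding of probe to printed compounds measured as 667 nm fluorescence plus signal to noise.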 The following applies: small-molecule microarray, higher = more signal, called active from +8 up or from −8 down.
Test [2] in a line: probe aNOTCH3 binding on compound microarray – biochemical, small-molecule microarray, 635/667 nm fluorescence, primary screen (AID 1120).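 Note: probe is a biotin-tagged antibody raised against NOTCH3 rather than NOTCH3 protein; score merges spot fluorescence near 667 nm with spot signal to noise.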 The following applies: higher = more signal.
The nature of test [3]: probe aNOTCH2 binding on compound microarray – biochemical, small-molecule microarray, 635/667 nm fluorescence, primary screen (AID 1121).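 Note: score merges feature fluorescence read at 667 nm with its signal to noise.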 The settings on record: higher = more signal.
The target of test [4] is Carbonic anhydrase 2 (Homo sapiens) (UniProt P00918). Briefly: compounds binding carbonic anhydrase 2 – biochemical, small-molecule microarray, Alexa647-labelled CAII, profiling panel (AID 1122). The following applies: CAII-A647 binding fluorescence, higher = more signal.
Test [5] is described as follows: COS7 lysate on small-molecule microarray, probe aHis, 635 nm (AID 1123).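 Note: z-score combines 667nm fluorescence intensity with signal-to-noise per printed compound spot.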 The following applies: COS7 cell lysate, fluorescence, higher = more signal.
The nature of test [6]: probe aLAP1 signal on lysate-treated microarray – cell lysate, small-molecule microarray, COS7 lysate, primary screen (AID 1124).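 Note: lysate comes from COS7 cells expressing LAP1 and is applied at 0.3 µg/mL; score merges spot fluorescence near 667 nm with signal-to-noise over triplicate slides.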 The following applies: probe aLAP1, fluorescence, higher = more signal.
Another test relates to Sam68 (KHDRBS1). Nature of the test: compounds binding KHDRBS1 protein – biochemical, small-molecule microarray, 635 nm fluorescence, primary screen (AID 1125).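 Note: score merges 667 nm channel intensity with signal to noise over triplicate slides.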 The settings on record: higher = more signal.
For test [7], the system named is Chordin-like protein 2 (CHRDL2). Nature of the test: compounds binding chordin-like 2 – biochemical, small-molecule microarray, 635 nm fluorescence, primary screen (AID 1126).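 Note: printed compound slides probed with Chrdl2 protein at 4 µg/mL for 1 h at 4 C; score merges 667 nm emission intensity with signal to noise over three replicate slides.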 The following applies: fluorescence 635 nm, higher = more signal.
Test [8] has as its target Concanavalin-A (Canavalia ensiformis) (UniProt P02866). Briefly: compounds binding concanavalin A lectin – biochemical, small-molecule microarray, Alexa647 label, 635 nm, artefact control for SMM control protein annotation, primary screen (AID 1127).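 Note: z combines 667 nm emission intensity with signal-to-noise across three replicate slides.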 The following applies: ConA-A647 binding fluorescence, higher = more signal.

The source made the active and inactive calls.

Concanavalin-A (Canavalia ensiformis), sequence (P02866 whole entry, looked up): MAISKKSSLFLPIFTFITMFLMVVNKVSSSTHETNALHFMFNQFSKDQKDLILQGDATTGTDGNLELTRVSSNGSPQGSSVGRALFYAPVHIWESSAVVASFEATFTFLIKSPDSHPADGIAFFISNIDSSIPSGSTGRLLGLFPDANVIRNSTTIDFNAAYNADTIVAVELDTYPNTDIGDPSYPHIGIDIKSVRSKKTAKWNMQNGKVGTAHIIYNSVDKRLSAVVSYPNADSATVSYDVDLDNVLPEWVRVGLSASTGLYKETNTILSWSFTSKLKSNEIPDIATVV
Albumin (Bos taurus), sequence (P02769 whole entry, looked up): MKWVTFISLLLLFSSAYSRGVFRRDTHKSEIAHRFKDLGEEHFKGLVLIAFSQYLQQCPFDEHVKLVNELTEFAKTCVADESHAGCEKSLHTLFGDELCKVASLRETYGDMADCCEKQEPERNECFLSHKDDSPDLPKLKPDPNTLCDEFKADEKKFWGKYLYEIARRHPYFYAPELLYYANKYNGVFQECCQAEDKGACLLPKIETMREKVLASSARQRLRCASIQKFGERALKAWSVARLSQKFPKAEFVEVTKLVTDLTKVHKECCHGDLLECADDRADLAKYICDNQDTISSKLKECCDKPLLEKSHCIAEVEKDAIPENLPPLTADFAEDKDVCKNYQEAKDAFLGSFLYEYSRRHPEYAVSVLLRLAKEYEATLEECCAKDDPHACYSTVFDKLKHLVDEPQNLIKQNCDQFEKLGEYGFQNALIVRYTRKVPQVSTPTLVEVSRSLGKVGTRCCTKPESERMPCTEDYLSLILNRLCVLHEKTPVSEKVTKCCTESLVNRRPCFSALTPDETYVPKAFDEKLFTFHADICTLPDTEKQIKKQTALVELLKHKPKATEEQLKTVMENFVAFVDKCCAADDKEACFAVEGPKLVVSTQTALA

`COC(=O)C1=CC(CCCO)=CC(C)N(Cc2cccc(OC(F)(F)F)c2)C=C1C(=O)OC` (stereo not given): the composite z-score is 1.03 with Albumin (Bos taurus); 0.147 in test [2]; -0.0743 in [3]; 0.8 in test [4]; 2.63 in test [5]; 0.348 in [6]. The composite z-score is 1.27 with Sam68 (KHDRBS1), -0.595 in test [7] and 0.355 in test [8]. For the same compound, in [1], the composite Z-score was -0.288 (inactive).
For `C=C(COC)C(=O)CC[C@@H](OC(=O)c1cccnc1)c1ccccc1OCCO`, the composite z-score with Albumin (Bos taurus) was -0.726; in [2], 0.0237; in test [3] it was -0.0681; in test [4], 0.758; in test [5], 0.105; in test [6], -0.377. The composite z-score in the test on Sam68 (KHDRBS1) is -0.356; in [7], 0.349; in [8], 0.484. The composite Z-score in [1] was 0.245 (inactive).
`COCCOC(=O)N1C(=O)[C@@]2(c3cc(C#CCNC(N)=O)ccc31)[C@H](c1ccc(O)cc1)N1[C@H](c3ccccc3)[C@H](c3ccccc3)OC(=O)[C@H]1[C@@H]2C(N)=O`: the composite z-score with Albumin (Bos taurus) is -0.864; in [2], -0.443; in test [3], -0.198; in test [4], -0.394; in test [5], -0.157; in test [6] it was -0.38. The composite z-score is -0.344 in the test on Sam68 (KHDRBS1), -1.52 in test [7] and -1.03 in [8]. In addition, the composite Z-score in test [1] was -1.03 (inactive).
In the case of `COCCOC(=O)N1C(=O)[C@@]2(c3ccccc31)[C@H](c1ccccc1OCCO)N1[C@H](c3ccccc3)[C@H](c3ccccc3)OC(=O)[C@H]1[C@@H]2C(=O)N1CCCCCCC1`, the composite z-score with Albumin (Bos taurus) was -0.0233; in test [2], 2.15; in [3], 1.16; in test [4], 0.935; in [5], 4.27; in test [6] it was 1.96. Also, the composite z-score in the test on Sam68 (KHDRBS1) turned out to be 1.29; in test [7], 1.47; in test [8] it was 0.883. Besides, the composite Z-score in test [1] is 7.47 (inactive).
Consider `COc1cc(NN2C(C(O)C3CCCCC3)C=CC3C(=O)N(C)C(=O)C32)cc(OC)c1OC` (stereo not given), for which the composite z-score turned out to be 1.04 in the test with Albumin (Bos taurus); 0.678 in test [2]; 0.22 in test [3]; 0.424 in test [4]; 2.78 in test [5]; 0.339 in test [6]. Also, the composite z-score in the test with Sam68 (KHDRBS1) is 1.32; in test [7], -0.531; in test [8], 1.15. The composite Z-score in [1] was 1.37 (inactive).
`C#C[C@@H](CC)O[Si](C#CCCCC#N)(C(C)C)C(C)C`: the composite z-score with Albumin (Bos taurus) is 0.202; in test [2], -0.0391; in [3] it was -0.174; in test [4], 0.797; in test [5], 1.59; in [6] it was -0.252. In addition, the composite z-score with Sam68 (KHDRBS1) is 0.441; in test [7], 0.106; in test [8], -0.193. In addition, the composite Z-score in test [1] is -0.608 (inactive).
Take `C=CCC(OC(C)=O)[C@@H]1[C@@H](N(Cc2cc3ccccc3o2)C(=O)c2ccc(-c3ccccc3)cc2)c2cc(OCCCO)ccc2N1C(=O)Cc1ccc(OC)cc1` (stereo not given in full): the composite z-score was 0.0787 with Albumin (Bos taurus); -0.0189 in test [2]; -0.14 in test [3]; -0.284 in test [4]; 0.401 in test [5]; -0.237 in test [6]. In addition, the composite z-score in the test with Sam68 (KHDRBS1) stood at 0.0416; in test [7] it was 0.186; in test [8] it was 0.444. The composite Z-score in test [1] is 0.443 (inactive).
On to `CC(C)c1ccc(NN2C(C(O)Cc3ccccc3)C=CC3C(=O)N(c4ccccc4)C(=O)C32)cc1` (stereo not given), for which the composite z-score with Albumin (Bos taurus) came to 0.999; in [2], 0.428; in test [3] it was 0.0383; in test [4], 0.751; in test [5], 2.65; in test [6] it was 0.0643. Also, the results for the composite z-score (in the test on Sam68 (KHDRBS1); in [7]; in test [8]) were 1.31, -0.209 and 1.14, respectively. Also, the composite Z-score in test [1] is 0.221 (inactive).
Consider `COC(=O)[C@@]1(Cc2ccc(OC)cc2)[C@H]2c3cc(C(=O)N4CCCC4)n(Cc4cc(C)n(C)n4)c3C[C@H]2CN1C(=O)c1ccccc1`, for which the composite z-score with Albumin (Bos taurus) is 1.09; in [2], 0.313; in test [3], 0.446; in test [4], 0.962; in test [5] it was 3.19; in test [6], 0.637. Moreover, the composite z-score is 1.32 in the test on Sam68 (KHDRBS1), -1.19 in [7] and 0.485 in test [8]. The composite Z-score in test [1] was 5.19 (inactive).
Consider `CCCCNC(=O)c1ccc(C#C[Si](C(C)C)(C(C)C)C(C)C)c(OC(C)=O)c1`, for which the composite z-score with Albumin (Bos taurus) is -0.154; in test [2], 0.089; in [3], -0.117; in test [4] it was 0.925; in test [5] it was 0.1; in [6] it was -0.18. For the same compound, the composite z-score amounted to 0.823 in the test on Sam68 (KHDRBS1), 1.33 in test [7] and 0.94 in [8]. Moreover, the composite Z-score in test [1] was 0.168 (inactive).
With `CCCCCN1CC=CC23O[C@@H]4C=CCOC(=O)[C@@H]4[C@H]2C(=O)N(CCO)[C@@H]3C1=O` (stereo not given in full), the composite z-score in the test with Albumin (Bos taurus) is -0.141; in [2], -0.221; in test [3], -0.14; in test [4] it was 0.907; in test [5], 1.28; in test [6], -0.0117. In addition, the composite z-score with Sam68 (KHDRBS1) was -0.263; in test [7] it was -1.33; in [8] it was -0.502. Further, the composite Z-score in test [1] is 0.403 (inactive).
`CCCC=C(CCC)[C@@H](NS(=O)(=O)c1cccc2cccnc12)c1ccc(-c2ccccc2)cc1`: the composite z-score with Albumin (Bos taurus) was 0.723; in test [2], 0.438; in test [3], -0.0581; in test [4], 0.666; in test [5] it was 2.88; in test [6] it was 0.0607. In addition, the figures for the composite z-score (in the test on Sam68 (KHDRBS1); in test [7]; in [8]) were 1.31, -0.677 and 1.14, respectively. Further, the composite Z-score in test [1] is 0.339 (inactive).
With `O=C(NCC(O)CO)[C@@]1(CCS(=O)(=O)c2ccccc2)COC(c2ccc(OCCCO)cc2)=N1` (stereo not given in full), the composite z-score with Albumin (Bos taurus) was 0.927; in [2], 0.241; in [3], 0.0342; in test [4], 0.863; in test [5], 3.35; in test [6] it was -0.0542. In addition, the values for the composite z-score (with Sam68 (KHDRBS1); in test [7]; in test [8]) were 0.679, -0.734 and 0.572, respectively. For the same compound, the composite Z-score in [1] is 0.538 (inactive).
As to `C=C(COC)/C(=C/C[C@@H](OC(C)=O)c1ccc(CO)o1)c1cc(C(=O)OC)ccc1OC`, the composite z-score with Albumin (Bos taurus) is -0.418; in [2], -0.0647; in [3] it was -0.133; in test [4], 0.579; in test [5], 0.694; in test [6], 0.662. Moreover, the composite z-score is 0.246 with Sam68 (KHDRBS1), -0.228 in [7] and 0.581 in test [8]. Also, the composite Z-score in test [1] was 0.615 (inactive).
In the case of `COCCCNC(=O)[C@@]1(c2ccc([N+](=O)[O-])cc2)CC(=O)N(C(C)C)[C@@H]1c1ccc(CO)cc1`, the composite z-score in the test with Albumin (Bos taurus) is 0.224; in [2], -0.424; in test [3] it was -0.0282; in test [4] it was 0.729; in test [5] it was 0.198; in test [6] it was 1.25. The composite z-score with Sam68 (KHDRBS1) is 0.353; in test [7], 0.454; in test [8] it was -1.5. In addition, the composite Z-score in [1] was -0.786 (inactive).
Turning to `C=CCNC(=O)[C@@H]1[C@H]2C(=O)O[C@H](c3ccccc3)[C@H](c3ccccc3)N2[C@H](c2ccc(OCCO)cc2)[C@@]12C(=O)N(C(=O)OCCOC)c1ccc(C#CCCO)cc12`, the composite z-score with Albumin (Bos taurus) was 0.474; in test [2], 0.0422; in test [3] it was -0.0677; in test [4], 0.576; in [5], 1.23; in [6], 0.659. The composite z-score in the test with Sam68 (KHDRBS1) turned out to be 1.27; in [7], 0.528; in [8], 1.11. Besides, the composite Z-score in test [1] was 0.365 (inactive).
